# An excerpt weighted towards active compounds, which were near 12% of everything screened.
# BAZ2B inh: blocks human BAZ2B | AlphaScreen BAZ2B-H3K14Ac peptide displacement | actives 4.4% (n = 360,000) | Q9UIF8 | Potency, µM (titrated, usually from 114 µM), without a hit: top-dose activity change, negative = inhibition, hits mostly inhibitors; also: % is scaled to controls: 0 for no effect and ±100 for the full control effect; nearly all actives have a fitted effect of over 60% in size
# Target sequence (Q9UIF8 whole entry, looked up): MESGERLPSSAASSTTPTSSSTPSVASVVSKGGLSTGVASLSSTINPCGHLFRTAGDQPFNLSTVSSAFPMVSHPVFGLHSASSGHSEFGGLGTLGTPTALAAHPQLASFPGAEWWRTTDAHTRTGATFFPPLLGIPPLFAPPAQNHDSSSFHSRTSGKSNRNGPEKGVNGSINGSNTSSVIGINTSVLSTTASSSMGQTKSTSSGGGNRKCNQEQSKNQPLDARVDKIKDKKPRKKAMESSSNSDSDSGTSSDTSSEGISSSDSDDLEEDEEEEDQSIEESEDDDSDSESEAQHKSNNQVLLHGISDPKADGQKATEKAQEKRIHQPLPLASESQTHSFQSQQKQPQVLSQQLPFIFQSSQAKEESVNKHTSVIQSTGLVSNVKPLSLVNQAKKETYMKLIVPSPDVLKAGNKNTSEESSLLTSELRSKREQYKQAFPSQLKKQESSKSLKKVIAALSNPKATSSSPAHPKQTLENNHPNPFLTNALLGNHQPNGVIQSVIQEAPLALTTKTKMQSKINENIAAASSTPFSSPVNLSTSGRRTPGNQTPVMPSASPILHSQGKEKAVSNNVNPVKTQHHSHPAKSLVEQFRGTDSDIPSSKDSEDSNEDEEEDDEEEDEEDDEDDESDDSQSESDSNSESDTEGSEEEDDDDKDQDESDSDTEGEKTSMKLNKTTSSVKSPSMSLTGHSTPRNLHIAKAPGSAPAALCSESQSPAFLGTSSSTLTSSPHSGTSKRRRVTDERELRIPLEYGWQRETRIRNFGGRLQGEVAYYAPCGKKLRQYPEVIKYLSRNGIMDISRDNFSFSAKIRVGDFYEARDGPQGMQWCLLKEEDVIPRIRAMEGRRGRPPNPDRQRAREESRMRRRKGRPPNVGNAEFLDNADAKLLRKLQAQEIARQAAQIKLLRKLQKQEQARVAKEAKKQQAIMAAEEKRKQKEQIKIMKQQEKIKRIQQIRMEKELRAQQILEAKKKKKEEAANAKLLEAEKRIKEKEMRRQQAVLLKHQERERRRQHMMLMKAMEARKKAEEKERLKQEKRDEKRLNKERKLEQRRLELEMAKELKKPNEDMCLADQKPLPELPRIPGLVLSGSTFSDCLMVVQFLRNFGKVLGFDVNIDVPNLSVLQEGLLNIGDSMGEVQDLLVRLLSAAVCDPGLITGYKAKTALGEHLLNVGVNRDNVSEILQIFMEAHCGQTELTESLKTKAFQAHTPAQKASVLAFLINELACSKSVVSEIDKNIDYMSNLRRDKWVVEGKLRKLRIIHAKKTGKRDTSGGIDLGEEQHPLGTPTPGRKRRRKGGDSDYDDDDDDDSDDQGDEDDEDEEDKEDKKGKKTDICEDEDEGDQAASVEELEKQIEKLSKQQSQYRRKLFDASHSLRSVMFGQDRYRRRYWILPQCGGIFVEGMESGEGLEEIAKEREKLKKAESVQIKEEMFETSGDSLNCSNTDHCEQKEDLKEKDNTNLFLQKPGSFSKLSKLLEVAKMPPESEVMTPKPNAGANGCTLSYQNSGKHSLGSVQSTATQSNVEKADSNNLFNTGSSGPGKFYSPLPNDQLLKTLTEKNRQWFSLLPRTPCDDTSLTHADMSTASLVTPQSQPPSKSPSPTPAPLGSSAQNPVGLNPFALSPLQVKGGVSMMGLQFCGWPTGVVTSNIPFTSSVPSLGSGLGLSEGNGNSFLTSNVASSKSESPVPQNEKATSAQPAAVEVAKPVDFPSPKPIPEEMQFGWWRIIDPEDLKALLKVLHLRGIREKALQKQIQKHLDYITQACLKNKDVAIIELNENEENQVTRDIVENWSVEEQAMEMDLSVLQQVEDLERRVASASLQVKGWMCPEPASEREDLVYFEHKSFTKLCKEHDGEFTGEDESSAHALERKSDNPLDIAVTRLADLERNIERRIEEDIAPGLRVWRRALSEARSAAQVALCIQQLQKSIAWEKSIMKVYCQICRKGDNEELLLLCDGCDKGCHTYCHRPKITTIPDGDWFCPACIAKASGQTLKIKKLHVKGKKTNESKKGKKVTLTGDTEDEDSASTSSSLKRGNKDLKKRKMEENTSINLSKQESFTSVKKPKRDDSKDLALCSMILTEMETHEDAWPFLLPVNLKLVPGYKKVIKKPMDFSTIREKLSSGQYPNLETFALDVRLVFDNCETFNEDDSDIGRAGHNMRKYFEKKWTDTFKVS
#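 Compounds, titrated to a top concentration of 110 uM, were incubated 30 min at room temperature with preformed BAZ2B/acetyl-K14 H3 peptide complex (50 nM each). Proximity signal was measured by AlphaScreen after 20 min with beads.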
# Sfp PPTase inh: inhibitors of Bacillus subtilis Sfp phosphopantetheinyl transferase; Q9F4F7; Biochemical Sfp PPTase activity, qHTS; Potency, µM, inactives show largest response in the series, negative = inhibition, usual class: inhibitors; actives 3.5% (n = 310,000); AID 1490;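 also: the enzyme is Sfp with the accession as filed and its product quenches rhodamine fluorescence; 0% = enzyme reaction without inhibitor and -100% = no enzyme wells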
#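 Reaction rates are the 30-min fluorescence difference (ex 525, em 598 nm) in wells containing 15 nM Sfp, 5 uM rhodamine-CoA and 12.5 uM BHQ-2-YbbR at pH 7.6 with 10 mM MgCl2.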
# G9a block: G9a (human) methyltransferase inhibition | G9a H3K9 monomethylation, AlphaScreen, 2 h | Potency, µM (highest dose often 102 µM), for the others: at the highest dose activity, negative = inhibition, hits mostly inhibitors | actives 8.8% (n = 350,000) | AID 504332; also: % is scaled to controls: 0 for no effect and ±100 for the full control effect; nearly all actives have a fitted effect of over 75% in size
#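 Enzyme 20 nM + cpd, 15 min RT; add b-H3K9 pep 500 nM / SAM 20 uM; 2 h RT; anti-H3K9me1 Ab 0.5 ug/mL + SA donor / anti-rabbit acceptor beads 20 ug/mL each, 10 min; AlphaScreen read.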
# HP1b binding inh: blocks HP1-beta chromodomain binding to methylated histone tails. P83916. AlphaScreen HP1-beta / biotin-H3K9me3 peptide binding. Potency, µM (doses to about 114 µM), without a hit: at the top dose activity change, negative = inhibition, actives largely listed as inhibitors. actives 0.56% (n = 390,000); also: nearly all actives have a fitted effect of over 70% in size
#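 AlphaScreen: HP1-beta (50 nM) preformed 30 min with biotin-H3(1-18)K9me3 peptide (50 nM) in PBS pH 7.4, 0.01% Tween-20. Compound added for 30 min at RT, then streptavidin donor/nickel chelate acceptor beads (10 ug/mL) for 30 min.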
# JMJD2A Tudor: JMJD2A Tudor domain (human) inhibition; AlphaScreen JMJD2A-Tudor / H3K4me3 peptide binding; Potency, µM (top dose mostly 114 µM), inactives show at the top dose activity change, negative = inhibition, most hits filed as inhibitors; actives 4.4% (n = 390,000); AID 504339; also: % is scaled to controls: 0 for no effect and ±100 for the full control effect; nearly all actives have a fitted effect of over 50% in size
# * marks the source's active call; other numbers are inactive results; u = inconclusive; x = no result shown; ! = a repeat was not active; [ ] = remark or other dose. Calls follow the shape of the dose curve; as a rule, active = well fitted curve in the direction sought with a large enough effect; inconclusive = small, poorly fitted or top-dose-only effect, or another doubt; inactive = no such curve, though single readings can be large; an effect the other way counts as inactive or inconclusive. Potency is read from the fitted curve at half-maximal effect.
SMILES,BAZ2B inh,Sfp PPTase inh,G9a block,HP1b binding inh,JMJD2A Tudor
CN1C(=O)/C(=C/c2ccco2)SC1=Nc1ccc(N2CCOCC2)cc1,7.9µM*,2%,7.1µM*,u,-25%
Cn1c(C(=O)N2CCCC(C(=O)N3CCN(c4ccccc4)CC3)C2)cc2sccc21 (centres undefined),-31%,x,-1%[59 µM],9%,-32%
CCCCNC(=O)c1cc2c(C)cc(C)cc2[nH]1,-25%,5%,50µM*,33%,-19%
Cc1cc(C(=O)COC(=O)c2n[nH]c(=O)c3ccccc23)c(C)n1C,4%,x,u,15%,-25%
CCCc1nnc(SCC(=O)N2CCOCC2)n1C,7%,10%,-4%[59 µM],28%,-1%
CCOc1ccc(NC(=O)COC(=O)CCN2C(=O)C3CC=CCC3C2=O)cc1OCC (centres undefined),u,x,4µM*,-21%,u
COC(=O)c1ccc(NCc2c(O)ccc(O)c2Br)cc1Cl,x,x,x,10µM*,3.5µM*
CC(C)Oc1ccc(C(=O)CCN2CCCCC2)cc1,-4%,-20%,7.9µM*,54%,-24%
Cc1cc(C)n2nc(C(=O)Nc3nccs3)nc2n1,4%,-7%,-9%,27%,11µM*
Cc1ccc(NS(=O)(=O)c2cccc(C(=O)NCCCN3CCOCC3)c2)cc1,10%,x,13%[0.501 µM],23%,-14%
COc1ccc(S(=O)(=O)NCc2ccc(C(=O)NCCCN3CCCC(C)C3)cc2)cc1 (centres undefined),1%,20%,5%,37%,-13%
CCc1nnc(NS(=O)(=O)c2ccc(NC(=O)Nc3ccc(OC)cc3)cc2)s1,-9%,12%,x,16%,-14%
CCN(C(=O)COC(=O)c1n[nH]c2ccccc12)C1CCS(=O)(=O)C1 (centres undefined),30%,5%,26%[59 µM],18%,-13%
O=S1(=O)c2ccccc2N=NN1Cc1ccc(Cl)c(Cl)c1,79µM*,56µM*,2.8µM*,x,x
CC(C)(C)[C@H]1C=C(C(=O)NCc2ccccc2)O[C@@H](OCCCCO)C1,x,x,x,30%,-11%
O=C(O)CCCC(=O)Nc1ccc(S(=O)(=O)Nc2nccs2)cc1,0%,4%,-3%,28%,1%
CCN(CC)C(=O)C1CCCN(Cc2cccc(Oc3ccccc3)c2)C1 (centres undefined),-37%,0%,28µM*,0%,22µM*
CCN(CC)CCn1c2c(c(SCC(=O)Nc3ccc4c(c3)OCCO4)nc1=O)CCC2,-3%,x,u,18%,-13%
CC1CC(C)CN(C(=O)CCc2nnc3ccc(N4CCCCC4)nn23)C1 (centres undefined),-22%,7%,79µM*,11%,40µM*
CCOc1ccccc1NC(=O)CCS(=O)(=O)c1ccc(OC)cc1,6%,12%,-38%,27%,-1%
Cc1ccc(/C(O)=C2/C(=O)C(=O)N(CCCn3ccnc3)C2c2ccccn2)cc1 (centres undefined),-19%,11%,8%,x,x
CCOC(=O)C1(C)C=C(Nc2ccc(O)cc2)C(=O)N1c1ccc(O)cc1 (centres undefined),50µM*,50µM*,8.9µM*,-15%,u
O=c1cc(CN2CCN(c3ccccn3)CC2)nc2sccn12,-21%,9%,-41%,6%,-23%
CSc1ncc(-c2ccc(Cl)cc2)[nH]1,u,-16%,40µM*,2%,-21%
CC1=Nn2c(nnc2-c2ccccc2Cl)SC1,1%,-15%,22µM*,50%,-27%
SMILES,BAZ2B inh,Sfp PPTase inh,G9a block,HP1b binding inh,JMJD2A Tudor
O=C(CCC(=O)N1Cc2ccccc2Oc2ncccc21)NCc1cccc(Cl)c1,8%[57.1 µM],x,-17%[59 µM],27%,-10%
COc1ccc(NS(=O)(=O)c2cccc(C(=O)NNC(=O)CNC(=O)c3ccccc3)c2)cc1,-18%,11%,66%,34%,-5%
COc1ccc(N=C2S/C(=C\c3ccc(OCC(=O)O)cc3)C(=O)N2CCc2c[nH]c3ccccc23)cc1,14µM*,u,-195%[59 µM],18µM*,8.9µM*
CN1CCCCC1CCN1c2ccccc2Sc2ccc(S(C)=O)cc21 (centres undefined),-21%,-13%,5.6µM*!,14%,-20%
COCCOC(=O)c1c(C)oc2ccc(OC(=O)c3cccs3)cc12,41%,u,62%,91%,36%
O=C1N/C(=C/c2cccn2-c2ccccc2)C(=O)N1Cc1ccccc1F,-4%,-3%,u,14%,-16%
O=C(NC1CCCC1)c1ccc2nc(-c3ccco3)c(-c3ccco3)nc2c1,u,6.3µM*,5µM*,79µM*,28µM*
O=C(NCN1CCCCC1)c1cnccn1,-3%,10%,u,22%,-9%
O=C(CSc1cn[nH]n1)Nc1ccc(O)c(C(=O)O)c1,-14%,-5%,13µM*,25%,-19%
Cc1nn(CC(=O)c2cccc(Cl)c2)c(C)c1[N+](=O)[O-],-9%,11%,-1%,22%,-10%
COC(=O)C1=C(NC(=O)c2ccc(Br)cc2)CCS1,-13%,-26%,22%,37%,-12%
CC(C)(C)c1nnc(NC(=O)c2cc(-c3ccccc3)nc3ccccc23)s1,-35%,20µM*,u,-52%,-33%
CC1(C)CC(=S)Nc2ccccc2S1,-7%,28µM*,7.9µM*,u,-32%
OC(COc1ccc(Cl)c2ccccc12)CN1CCN(c2ccccn2)CC1 (centres undefined),u,79µM*,-44%[12.7 µM],u,u
COc1ccc(Cc2nnc(SCc3ccc([N+](=O)[O-])cc3)o2)cc1,u,5%,-7%,u,-35%
CC(C)(C)c1ccc(C(=O)NC(=S)Nc2ccc(N3CCOCC3)cc2)cc1,-12%,-2%,-13%,8%,-17%
O=[N+]([O-])c1ccccc1CS(=O)(=O)c1ccccc1,1%,x,-18%[12.7 µM],10%,-11%
Cc1cc2cc3c(cc2nc1SCC(=O)N1CCN(C(=O)c2ccco2)CC1)OCO3,-34%,-15%,50µM*,-13%,-35%
CC(=O)Nc1ccc(S(=O)(=O)NC(CC(=O)NC2CCCCC2C)C(C)C)cc1 (centres undefined),10%,13%,-9%,19%,-8%
CCNC(=O)c1sc(=S)n(CC)c1N,u,50µM*,13µM*,-31%,-17%
CCCCC(=O)NC(=S)Nc1cccc(NC(=O)c2ccccc2)c1,-18%,7%,50µM*,29%,-2%

# From PubChem
